# Results as given in PubChem BioAssay (NCATS).
# Results filed as inconclusive are left out. Values without a mark were called inactive. The call rests on the fitted dose curve. Starred links: 1 amine or outer side, 2 acyl side, 3 side chain; linkers in the order of their positions; H or OH if unused. Positions of bridges follow the written chain, without caps; N, C: chain ends. Non-standard residues stand in square brackets, D forms with d. Residues, ends and D or L forms follow the SMILES beside them. ξ: configuration not given here. *: point of attachment. X1 = CCCCCCCCCC(=O)[C@H](C(=O)[*:2])[C@@H]1CNC(=O)[C@@H](N[*:1])CS1; Phe(3R-OH) = O=C([C@@H](N[*:1])[C@H](O[*:3])c1ccccc1)[*:2]; NMeTrp(4-OMe) = CN[C@@H](Cc1c[nH]c2cccc(OC)c12)C(=O)O; ξThr(3R)(O-yl) = C[C@@H](O[*:3])C(N[*:1])C(=O)[*:2]; NMeThr(3ξ) = CN[C@H](C(=O)O)C(C)O; NMeL = CN[C@@H](CC(C)C)C(=O)O; NMeV = CN[C@H](C(=O)O)C(C)C; ξIle = CC[C@H](C)C(N)C(=O)O; Hexanoyl = CCCCCC(=O)*; ξV = CC(C)C(N)C(=O)O
# Test: qHTS for inhibitors of Rabies Virus screened against the NCATS CANVASS Library (AID 1347402); further: 0% is about no effect
# Settings: Rabies virus infection cell assay; series mostly up to 45.9 µM; activity change, negative = inhibition: at the top concentration
row,SMILES,"activity change, negative = inhibition [%]"
1,C=C1C[C@@]23C=CC(=O)[C@@](C)(CCC(=O)Nc4c(O)ccc(C(=O)O)c4O)C2C[C@@H]1CC3 (stereo not given in full),-11.6
2,Cc1occ2c1C(=O)c1c(cc(O)c(O)c1O)C2=O,-33.2
3,COc1cc2c(cc1OC)[C@@H](c1ccc3c(c1)OCO3)C(C)[C@@H](C)C2=O (stereo not given in full),-22
4,CN1C(=O)C2C(N=CN2C)N(C)C1=O (stereo not given),-27.5
5,C=C1[C@@]2(C)CC3C4(C)CCC(O)C(C)(C)C4CCC3(C)[C@]1(C(=O)OC)C(=O)C(C)(O)C2=O (stereo not given in full),-20.4
6,C[C@]12CCC[C@](C)(C(=O)O)[C@@H]1CC[C@@]1(C)c3cocc3CC[C@H]21,-21.6
7,COc1c(O)cc2oc(-c3ccccc3)cc(=O)c2c1O,-20.1
8,Cc1cc(O)cc2oc(C[C@H](C)O)cc(=O)c12,-15.3
9,CC[C@H](C)C(NC(=O)[C@@H](NC)C(C)C)C(=O)NC1C(=O)N(C)[C@@H](C(C)O)C(=O)N[C@@H](C(C)C)C(=O)N(C)[C@@H](CC(C)C)C(=O)NC(C(C)C)C(=O)N(C)[C@@H](C(C)C)C(=O)N(C)[C@@H](Cc2c[nH]c3cccc(OC)c23)C(=O)N[C@@H](C(C)C)C(=O)N[C@@H]([C@H](O)c2ccccc2)C(=O)N[C@@H](C(C)C)C(=O)O[C@@H]1C (stereo partly drawn) (H-[NMeV][ξIle][ξThr(3R)(O-yl)][NMeThr(3ξ)]V[NMeL][ξV][NMeV][NMeTrp(4-OMe)]V[Phe(3R-OH)]V; ester 3-C),51.2
10,CC[C@H](O)CCCCC[C@@H]1NC(=O)[C@H]2CCCCN2C(=O)[C@H]([C@H](C)CC)NC(=O)[C@H](Cc2cn(OC)c3ccccc23)NC1=O,-34.2
11,COc1ccc([C@@H]2c3cc4c(cc3C(=O)C(C)C2C)OCO4)cc1OC (stereo not given in full),-12.4
12,Oc1ccc(/C=C2/c3cc(O)cc(O)c3C(c3ccc(O)cc3)[C@H]2c2cc(O)cc(O)c2)cc1 (stereo not given in full),-8.29
13,CCCCCC(=O)N[C@@H](CC(C)C)C(=O)N[C@H](C=O)CCC(=O)O (Hexanoyl-Leu-Glu-aldehyde),5.6
14,O[C@H]1c2ccccc2-c2c3c(cc4c2[C@@H]1NCC4)OCO3,-20.4
15,C/C(=C\[C@H](C)C(=O)CCCC1CC(=O)NC(=O)C1)C(O)[C@@H](C)[C@H](O)C/C=C/CC/C=C/C(=O)O (stereo not given in full),21.1
16,C1=C2CCCN[C@@H]2[C@@H]2CCN3CCCC[C@@H]3[C@H](C1)C2,-19.2
17,C=C1C[C@@]23C=CC(=O)[C@@](C)(CCC(=O)Nc4c(O)ccc(C(=O)O)c4O)C2C[C@@H]1CC3O (stereo not given in full),3.39
18,C/C=C1/CC[C@@H]2c3[nH]c4ccccc4c3CCN2C1,-12.7
19,O=C(O)[C@@]12COC3(O)C1CCN1CC[C@H]3[C@@H]1c1c2[nH]c2ccccc12,-9.84
20,CCC1=C2CCCN3C(=O)O[C@H]([C@H]1OC(C)=O)[C@H]23,-13.8

row,SMILES,"activity change, negative = inhibition [%]"
1,CC[C@@H]1C[C@@]2(CC)OC(=O)[C@@]3(CC)[C@H](CC)[C@@H]1[C@@H]23,-2.6
2,CC(=O)c1c(C)cc2c(c1O)C(=O)c1c(O)cc(O)cc1C2=O,4.1
3,Cc1cc(O)cc2c1C(=O)c1c(O)cc(O)cc1C2=O,4.13
4,C/C=C1/C2=CCCN3C(=O)O[C@H]([C@H]1O)[C@H]23,-7.1
5,C=C(NC(=O)c1csc(-c2nc3c(cc2O)-c2nc(cs2)C(=O)NC(C(C)O)C(=O)N/C(=C(\C)O)c2nc(cs2)C(=O)NC2c4nc(cs4)C(=O)NC(COC(=O)c4c5c6c(cccc6n4O)COC(=O)[C@@H](OC4C[C@](C)(O)[C@H](N(C)C)[C@H](C)O4)C2OC5)c2nc-3cs2)n1)C(N)=O (stereo not given in full),38.6
6,C=CC(C)(C)C(=O)[C@@H](C)[C@@H]1CC[C@@](C)(C=C)O1,11.4
7,O=Cc1ccc2n1C[C@@]1(C[C@H](O)[C@H](O)CO1)OC2,10.3
8,C/C=C/[C@H]1[C@H]2C(=O)c3c(O)c(C)c(O)c(C)c3[C@]1(C(=O)O)C(=O)C=C2C,-1.68
9,COc1ccc([C@@H]2c3cc(OC)c(OC)cc3C(=O)C(C)C2C)cc1OC (stereo not given in full),-15.8
10,COC1C(C)OC(OCC23C[C@@H]4[C@H](C)CC[C@H]4C4(C=O)CC2C=C(C(C)C)C34C(=O)O)[C@@H](O)[C@H]1O (stereo not given in full),2.68
11,COc1cc(/C=C/C(=O)O)ccc1O,-5.38
12,C=C[C@]1(C)CC[C@@H]([C@H](C)C(=O)/C=C/C(C)(C)O)O1,-10.2
13,C=C1CC[C@@H](O[C@H]2C[C@@](O)([C@H](C)NC(=O)c3[nH]c(C)c(Cl)c3Cl)[C@H](O)[C@@H](C)O2)[C@@H]2C=C[C@H](C)C(/C(O)=C3/C(=O)[C@H](C(C)C)N([C@@H]4O[C@H](C)[C@H](OC(N)=O)[C@H](OC(C)=O)[C@@H]4OC)C3=O)[C@@H]12 (stereo not given in full),-1.08
14,C=CC(CCCCC)C1C(=O)NC(=O)C1C(=O)C1C2C(C)CC(C(=O)O)CC2CC1(O)C(=O)/C=C/C (stereo not given),-1.16
15,CCCCCCCCCC(=O)[C@@H]1C(=O)N[C@@H](CC(C)C)C(=O)N[C@H](C)C(=O)N2CCC[C@H]2C(=O)N[C@@H](C(C)C)C(=O)N[C@H]2CS[C@H]1CNC2=O (cyclo(L[dA]PV[X1])),-9.71
16,CC(=O)N[C@H](C)c1nc(/C=C/C=C/C(=O)CC2CC(=O)CC[C@]2(C)O)cs1 (stereo not given in full),-4.07
17,CC(C)=CCC[C@]12c3cc4c(cc3CC[C@@]1(C)[C@H](C)CC[C@@H]2O)[nH]c1ccccc14,-2.51
18,CCCc1c2c([nH]c(=O)c1C)C(=O)c1[nH]c(=O)c(C)c(CCC)c1C2=O,-31.7
19,CN1CCc2cc3c(c4c2C1(C)C(=O)c1cc(O)ccc1-4)OCO3 (stereo not given),-17.4
20,C/C(=C\[C@@H](C)CC/C=C/CC/C=C/C(=O)O)[C@@H](O)[C@H](C)C(=O)CCCC1CC(=O)NC(=O)C1,-3.87
